# Activity calls are given as the source filed them. How the source made its calls: active means hit-call score of the fitted dose curve at least 0.9, where 1 is the maximum; inactive means score below 0.9.
# Read-out: Monocyte Chemoattractant Protein-1 (MCP1), CCL2 (gene 6347)
# Test: BSK_4H_MCP1: BioMAP Diversity Plus: 4H Assay for Monocyte Chemoattractant Protein-1 (MCP1) Biomarker Activity (AID 2283018)
# Settings: primary human endothelial cells (HUVEC); actives raise or lower the signal
# Procedure: BSK_4H is a cell-based, multiplexed-readout assay that uses umbilical vein endothelium, a human vascular primary cell, with measurements taken at 24 hours after chemical dosing in a 96-well plate.BSK_4H_MCP1 is an assay component measured in the BSK_4H assay. It measures MCP-1 antibody related to regulation of gene expression using ELISA technology.Data from the assay component BSK_4H_MCP1 was analyzed into 1 assay endpoint. This assay endpoint, BSK_4H_MCP1, was analyzed with bidirectional fitting relative to DMSO as the negative control and baseline of activity. Using a type of binding reporter, gain or loss-of-signal activity can be used to understand changes in the signaling as they relate to the gene CCL2. Furthermore, this assay endpoint can be referred to as a primary readout, because this assay has produced multiple assay endpoints where this one serves a signaling function. To generalize the intended target to other relatable targets, this assay endpoint is annotated to the cytokine intended target family, where the subfamily is chemotactic factor.
# The levels of cell surface (or secreted, indicated by the prefix "s") biomarker endpoints were measured by ELISA. Overt cytotoxicity to cells in confluent adherent cultures (all systems other than the BT system) was assessed by measuring total protein levels using sulforhodamine B (SRB) staining in parallel cultures at the time of biomarker measurements, indicated as SRB endpoints. For proliferation assays for adherent cell types, individual cell types are cultured at sub-confluence and relative cell numbers quantified by SRB staining at time points optimized for each system (48 h: 3C and CASM3C systems; 72 h: BT and HDF3CGF systems; 96 h: SAg system). SRB was performed by staining cells with 0.1% SRB after fixation with 10% TCA and reading wells at 560 nm.Viability and proliferation of PBMC (T cells) was quantified by Alamar Blue reduction for the SAg and BT systems. For PBMC viability (referred to as PBMC Cytotoxicity within the assay endpoint names), cells were plated (75,000/well in a 96-well plate) and then chemical samples added for 1 h before addition of activators, SEB and TSST-1 (20 ng/mL final concentration each). Cells were incubated for 90 h. Then, Alamar Blue (20 uL/well) (Invitrogen, Cat DAL1100) was added for 6 h, and the plates were read with a fluorescence microplate reader at 546/580 nm (excitation/emission). For PBMC proliferation, cells were plated and activated as above but incubated for only 16 h prior to addition of Alamar Blue. Plates were read after 6 h.
Compound,outcome,AC50
COCc1cnc(C2=NC(C)(C(C)C)C(=O)N2)c(C(=O)O)c1 (stereo not given),inactive,
CCCCC(C#N)(Cn1cncn1)c1ccc(Cl)cc1 (stereo not given),inactive,
C=CCOC(=O)C(C)(C)OC(=O)c1cc(-n2c(=O)cc(C(F)(F)F)n(C)c2=O)ccc1Cl,inactive,
CCCN(CC)CC1COC2(CCC(C(C)(C)C)CC2)O1 (stereo not given),inactive,
CCNP(=S)(OC)O/C(C)=C/C(=O)OC(C)C (stereo not given),inactive,
N#Cc1c[nH]cc1-c1cccc2c1OC(F)(F)O2,inactive,
CCCCC(O)(Cn1cncn1)c1ccc(Cl)cc1Cl (stereo not given),inactive,
COP(=O)(OC)O/C(C)=C/C(=O)N(C)C,inactive,
CCOP(=S)(OCC)Oc1nc(Cl)n(C(C)C)n1,inactive,
COP(=S)(OC)SCn1nnc2ccccc2c1=O,inactive,
CS(=O)(=O)c1ccc(C(=O)C2C(=O)CCCC2=O)c([N+](=O)[O-])c1,inactive,
Cc1cnc(C2=NC(C)(C(C)C)C(=O)N2)c(C(=O)O)c1 (stereo not given),inactive,
CCC(C)n1c(=O)[nH]c(C)c(Br)c1=O (stereo not given),inactive,
Nc1c(Cl)c(Cl)nc(C(=O)O)c1Cl,inactive,
O=c1n(Cl)c(=O)n(Cl)c(=O)n1Cl,inactive,
N#Cc1c(Cl)cccc1Cl,inactive,
CCOc1nc(C(Cl)(Cl)Cl)ns1,inactive,
Nc1c(Cl)c(F)nc(OCC(=O)O)c1Cl,inactive,
CC(C)N1C(=O)c2ccccc2NS1(=O)=O,inactive,
COc1ccc(-c2ccccc2)cc1NNC(=O)OC(C)C,inactive,

Compound,outcome,AC50
CCSC(=O)N1CCCCCC1,inactive,
Nc1cnn(-c2ccccc2)c(=O)c1Cl,inactive,
O=C(Nc1ccccc1-c1ccc(Cl)cc1)c1cccnc1Cl,inactive,
CC(C)Nc1nc(Cl)nc(NC(C)C)n1,inactive,
COC(=O)NC(=S)Nc1ccccc1NC(=S)NC(=O)OC,,5.32 µM (active)
CN=C=S,inactive,
Cc1nc(N(C)C)nc(OC(=O)N(C)C)c1C,inactive,
CC(C)N1C(=O)N(c2ccccc2)CSC1=NC(C)(C)C,,30.4 µM (active)
O=C(O)c1c(Cl)ccc2cc(Cl)cnc12,inactive,
CC(C)NC(=O)N1CC(=O)N(c2cc(Cl)cc(Cl)c2)C1=O,inactive,
CC1(C)CON(Cc2ccccc2Cl)C1=O,inactive,
Clc1nc(Cl)nc(Nc2ccccc2Cl)n1,inactive,
CC(C)C1(C)N=C(c2ncccc2C(=O)O)NC1=O (stereo not given),inactive,
CS(=O)(=O)c1cc(C(F)(F)F)ccc1C(=O)c1cnoc1C1CC1,inactive,
COP(=S)(OC)Oc1ccc([N+](=O)[O-])c(C)c1,inactive,
COC(=O)c1c(C(F)F)nc(C(F)(F)F)c(C2=NCCS2)c1CC(C)C,,17.6 µM (active)
O=C1C2CC=CCC2C(=O)N1SC(Cl)(Cl)Cl (stereo not given),inactive,
CCCC(=NOCC)C1=C(O)CC(CC(C)SCC)CC1=O (stereo not given),inactive,
CNC(=O)N(C)c1nnc(C(C)(C)C)s1,inactive,
CC(C)=CC1C(C(=O)OCc2coc(Cc3ccccc3)c2)C1(C)C (stereo not given),inactive,
